Experimental data reported in PubChem BioAssay (EPA / NIEHS).
Activity calls are given as the source filed them. Rule for the calls: active = hit-call score of the fitted dose curve at least 0.9, where 1 is the maximum; inactive = score below 0.9.

Legend:
Settings in all cases: mRNA level, 48 h; actives raise or lower the signal
[1] = read-out: adenosine kinase (ADK) gene, ADK (gene 132); test: LTEA_HepaRG_ADK: Life Technologies and Expression Analysis (LTEA) Assay for adenosine kinase (ADK) gene using HepaRG (AID 2283471)
Summary of the method: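 Differentiated HepaRG cells dosed 48 h in serum-free induction medium, 0.5% DMSO vehicle, eight half-log concentrations from 100 uM, in duplicate. ADK mRNA by TaqMan qRT-PCR normalised to ACTB, GAPDH, POLR2A; bidirectional fit versus DMSO.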

[2] = read-out: BCL2L11 (gene 10018); test: LTEA_HepaRG_BCL2L11: Life Technologies and Expression Analysis (LTEA) Assay for Bcl-2 (BCL2L11) gene using HepaRG (AID 2283473)
Summary of the method: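 Human hepatic HepaRG cultures are treated 48 h with test chemicals (maximum 100 uM, 0.5% DMSO vehicle). Expression of BCL2L11 is measured by qRT-PCR against ACTB, GAPDH and POLR2A, with activity in either direction scored relative to vehicle.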

[3] = read-out: Apolipoprotein A-V (APOA5) gene, APOA5 (gene 116519); test: LTEA_HepaRG_APOA5: Life Technologies and Expression Analysis (LTEA) Assay for Apolipoprotein A-V (APOA5) gene using HepaRG (AID 2283474)
Summary of the method: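 Concentration-response of APOA5 expression in HepaRG: eight half-log doses to 100 uM, 48 h, qRT-PCR normalized to ACTB/GAPDH/POLR2A, bidirectional fitting with 0.5% DMSO as baseline.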

[4] = read-out: Apoptosis regulator Bcl-2 (Homo sapiens) (UniProt P10415); test: LTEA_HepaRG_BCL2: Life Technologies and Expression Analysis (LTEA) Assay for Bcl-2 gene using HepaRG (AID 2283475)
Summary of the method: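 Differentiated human HepaRG cells in serum-free induction medium exposed 48 h, in duplicate, to 8-point half-log series from 100 uM in 0.5% DMSO. BCL2 mRNA by qRT-PCR (TaqMan/Fluidigm), normalized to ACTB, GAPDH, POLR2A; bidirectional fit against DMSO.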

[5] = read-out: Bcl-2 (BID) gene, BID (gene 637); test: LTEA_HepaRG_BID: Life Technologies and Expression Analysis (LTEA) Assay for Bcl-2 (BID) gene using HepaRG (AID 2283476)
Summary of the method: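 Gene expression by qRT-PCR in HepaRG cells after 48 h exposure, duplicate wells, eight half-log concentrations topping at 100 uM in 0.5% DMSO. Normalized to ACTB, GAPDH, POLR2A; bidirectional fitting relative to DMSO.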

[6] = read-out: Caspase-3 (Homo sapiens) (UniProt P42574); test: LTEA_HepaRG_CASP3: Life Technologies and Expression Analysis (LTEA) Assay for cysteine-aspartic acid protease (CASP3) using HepaRG (AID 2283477)
Summary of the method: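 Transcript-level assay: CASP3 mRNA in human HepaRG after 48 h treatment, eight half-log concentrations from 100 uM in 0.5% DMSO, quantified by qRT-PCR.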

[7] = read-out: Cytochrome P450 (CYP24A1), CYP24A1 (gene 1591); test: LTEA_HepaRG_CYP24A1: Life Technologies and Expression Analysis (LTEA) Assay for Cytochrome P450 (CYP24A1) using HepaRG (AID 2283478)
Summary of the method: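 Gene expression of CYP24A1 by TaqMan qRT-PCR in HepaRG after 48 h treatment, highest concentration 100 uM; activity fitted in both directions relative to DMSO vehicle.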

[8] = read-out: Cytochrome P450 (CYP1A2), CYP1A2 (gene 1544); test: LTEA_HepaRG_CYP1A2: Life Technologies and Expression Analysis (LTEA) Assay for Cytochrome P450 (CYP1A2) using HepaRG (AID 2283479)
Summary of the method: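 In duplicate wells, HepaRG cultures maintained in 0.5% DMSO were treated 48 h across an 8-point, half-log series topping at 100 uM; phenobarbital (1 mM) served as induction control. Expression was read by qRT-PCR.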

[9] = read-out: cysteine-aspartic acid protease (CASP8), CASP8 (gene 841); test: LTEA_HepaRG_CASP8: Life Technologies and Expression Analysis (LTEA) Assay for cysteine-aspartic acid protease (CASP8) using HepaRG (AID 2283480)
Summary of the method: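 HepaRG, 48 h exposure, duplicate wells; 8 conc, half-log from 100 uM, 0.5% DMSO. Serum-free induction medium. CASP8 mRNA by TaqMan qRT-PCR, norm. ACTB/GAPDH/POLR2A; gain/loss fitted vs DMSO.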

[10] = read-out: Cytochrome P450 (CYP2B6), CYP2B6 (gene 1555); test: LTEA_HepaRG_CYP2B6: Life Technologies and Expression Analysis (LTEA) Assay for Cytochrome P450 (CYP2B6) using HepaRG (AID 2283481)
Summary of the method: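 Human HepaRG, 48 h dosing, 0.5% DMSO vehicle, top dose 100 uM. CYP2B6 transcript by qRT-PCR, housekeeping-normalized, bidirectional curve fit.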

[11] = read-out: Cytochrome P450 2C19 (Homo sapiens) (UniProt P33261); test: LTEA_HepaRG_CYP2C19: Life Technologies and Expression Analysis (LTEA) Assay for CYP2C19 using HepaRG (AID 2283482)
Summary of the method: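 Endpoint: CYP2C19 mRNA change, bidirectional fit vs 0.5% DMSO. Cells: HepaRG, 48 h exposure, eight-point series topping at 100 uM. Quantitation: qRT-PCR normalized to ACTB, GAPDH, POLR2A.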

[12] = read-out: CYP2C8 (gene 1558); test: LTEA_HepaRG_CYP2C8: Life Technologies and Expression Analysis (LTEA) Assay for CYP2C8 using HepaRG (AID 2283483)
Summary of the method: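 CYP2C8 mRNA induction or loss, by qRT-PCR normalized to ACTB/GAPDH/POLR2A, is read in HepaRG cells after 48 h treatment. Concentrations run from 100 uM down in half-log dilutions, with 0.5% DMSO as vehicle and baseline.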

[13] = read-out: CYP2C9 (gene 1559); test: LTEA_HepaRG_CYP2C9: Life Technologies and Expression Analysis (LTEA) Assay for CYP2C9 using HepaRG (AID 2283484)
Summary of the method: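 Cells plated 48 h, switched to serum-free induction medium, then treated in duplicate for 48 h at eight concentrations (max 100 uM, 0.5% DMSO). RNA then analysed by qRT-PCR for CYP2C9; curves fitted in both directions relative to DMSO.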

[14] = read-out: CYP2E1 (gene 1571); test: LTEA_HepaRG_CYP2E1: Life Technologies and Expression Analysis (LTEA) Assay for CYP2E1 using HepaRG (AID 2283485)
Summary of the method: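 HepaRG cells, plated 48 h, then exposed 48 h in serum-free induction medium to eight half-log concentrations from 100 uM in 0.5% DMSO, duplicate. CYP2E1 mRNA by qRT-PCR, normalized to ACTB/GAPDH/POLR2A; bidirectional fit versus DMSO.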

[15] = read-out: CYP4A11 (gene 1579); test: LTEA_HepaRG_CYP4A11: Life Technologies and Expression Analysis (LTEA) Assay for CYP4A11 using HepaRG (AID 2283486)
Summary of the method: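 Human hepatic HepaRG cultures receive duplicate 48 h exposures across a concentration-response series topping at 100 uM. Expression changes in CYP4A11 are measured by qRT-PCR relative to DMSO controls.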

[16] = read-out: DNA damage-inducible transcript 3 (DDIT3), DDIT3 (gene 1649); test: LTEA_HepaRG_DDIT3: Life Technologies and Expression Analysis (LTEA) Assay for DNA damage-inducible transcript 3 (DDIT3) using HepaRG (AID 2283488)
Summary of the method: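 HepaRG cells, 48 h after plating, exposed 48 h in serum-free induction medium to 8 half-log concentrations up to 100 uM in 0.5% DMSO, in duplicate. DDIT3 mRNA measured by TaqMan qRT-PCR, normalized to ACTB, GAPDH and POLR2A. Fitted bidirectionally against DMSO.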

[17] = read-out: Early growth response protein 1 (EGR1) transcription factor, EGR1 (gene 1958); test: LTEA_HepaRG_EGR1: Life Technologies and Expression Analysis (LTEA) Assay for Early growth response protein 1 (EGR1) transcription factor using HepaRG (AID 2283490)
Summary of the method: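 Read-out is EGR1 mRNA level by qRT-PCR, normalized to three housekeeping genes and analysed for gain or loss of signal against 0.5% DMSO. Source cells: human HepaRG, treated 48 h at up to 100 uM in half-log dilutions.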

[18] = read-out: Cytochrome P450 3A4 (Homo sapiens) (UniProt P08684); test: LTEA_HepaRG_CYP3A4: Life Technologies and Expression Analysis (LTEA) Assay for CYP3A4 using HepaRG (AID 2283487)
Summary of the method: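 Differentiated HepaRG cells in serum-free induction medium exposed in duplicate for 48 h to 8 half-log concentrations up to 100 uM in 0.5% DMSO. CYP3A4 mRNA measured by qRT-PCR normalized to ACTB, GAPDH and POLR2A; bidirectional fit versus DMSO.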

Measured: AC50

Sequence of Caspase-3 (Homo sapiens) (P42574 whole entry, looked up): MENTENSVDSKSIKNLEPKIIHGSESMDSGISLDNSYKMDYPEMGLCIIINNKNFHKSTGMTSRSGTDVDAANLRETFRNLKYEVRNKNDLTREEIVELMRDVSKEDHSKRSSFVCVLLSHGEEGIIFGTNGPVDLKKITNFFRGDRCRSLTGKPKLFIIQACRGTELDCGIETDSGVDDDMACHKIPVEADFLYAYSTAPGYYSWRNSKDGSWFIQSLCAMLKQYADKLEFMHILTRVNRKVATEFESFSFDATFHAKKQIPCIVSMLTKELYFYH
Sequence of Cytochrome P450 2C19 (Homo sapiens) (P33261 whole entry, looked up): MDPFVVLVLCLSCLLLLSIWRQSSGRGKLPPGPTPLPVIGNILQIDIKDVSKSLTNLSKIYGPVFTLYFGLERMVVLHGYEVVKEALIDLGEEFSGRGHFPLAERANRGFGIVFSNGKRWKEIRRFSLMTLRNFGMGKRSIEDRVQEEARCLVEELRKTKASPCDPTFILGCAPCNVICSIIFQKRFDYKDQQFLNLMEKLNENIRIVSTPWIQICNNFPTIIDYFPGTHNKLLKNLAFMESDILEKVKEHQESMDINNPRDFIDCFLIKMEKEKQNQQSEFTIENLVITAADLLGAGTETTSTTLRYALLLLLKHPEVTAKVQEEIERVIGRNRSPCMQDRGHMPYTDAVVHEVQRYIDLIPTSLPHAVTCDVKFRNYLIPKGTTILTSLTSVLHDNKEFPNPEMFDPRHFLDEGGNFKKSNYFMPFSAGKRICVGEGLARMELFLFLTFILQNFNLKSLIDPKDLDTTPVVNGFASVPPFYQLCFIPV
Sequence of Apoptosis regulator Bcl-2 (Homo sapiens) (P10415 whole entry, looked up): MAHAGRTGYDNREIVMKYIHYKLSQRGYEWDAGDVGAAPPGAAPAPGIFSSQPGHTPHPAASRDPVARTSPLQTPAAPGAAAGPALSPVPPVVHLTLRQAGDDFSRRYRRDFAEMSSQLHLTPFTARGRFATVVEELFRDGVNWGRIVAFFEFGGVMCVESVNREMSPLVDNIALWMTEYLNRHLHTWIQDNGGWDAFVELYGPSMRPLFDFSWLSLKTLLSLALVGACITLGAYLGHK
Sequence of Cytochrome P450 3A4 (Homo sapiens) (P08684 whole entry, looked up): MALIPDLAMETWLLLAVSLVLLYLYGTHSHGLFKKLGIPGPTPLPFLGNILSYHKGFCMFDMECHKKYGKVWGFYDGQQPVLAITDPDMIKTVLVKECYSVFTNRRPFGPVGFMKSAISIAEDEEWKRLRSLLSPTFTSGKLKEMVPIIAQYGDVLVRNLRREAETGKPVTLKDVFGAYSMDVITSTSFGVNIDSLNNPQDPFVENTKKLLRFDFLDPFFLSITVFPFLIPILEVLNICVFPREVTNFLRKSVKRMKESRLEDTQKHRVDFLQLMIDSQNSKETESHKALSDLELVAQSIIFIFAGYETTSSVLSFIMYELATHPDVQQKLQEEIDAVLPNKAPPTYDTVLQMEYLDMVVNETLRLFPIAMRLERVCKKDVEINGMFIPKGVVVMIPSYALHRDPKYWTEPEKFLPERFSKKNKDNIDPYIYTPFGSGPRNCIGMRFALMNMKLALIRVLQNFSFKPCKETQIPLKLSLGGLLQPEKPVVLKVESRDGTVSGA

COCCOCCO
active: [10] 1.15 µM | [11] 2.31 µM
not listed: [18]
inactive: all other assays above

ClC(Cl)c1ccccc1
active: [10] 22.8 µM
inactive: all other assays above

CCN(CC)c1ccccc1
active: [8] 39 µM
inactive: all other assays above

c1cc2c3c(cccc3c1)CC2
active: [10] 50 µM | [14] 0.391 µM
inactive: all other assays above

CCC1(c2ccccc2)C(=O)N=C(O)NC1=O (stereo not drawn)
active: [10] 34.7 µM | [11] 63.6 µM | [12] 50 µM | [18] 50 µM
not listed: [15]
inactive: all other assays above
